In the library only some 28% were active in any assay of this set; here they are far more common.
CYP2C9 inh: inhibitors of human CYP2C9; P11712; CYP2C9 Supersomes, luciferin-H conversion, luminescence; inhibition, % at 5 µM; 96,000 tested, 20% active; AID 777;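 active = blocking of liver enzyme CYP2C9 beyond about 50% at 5 µM, limit read from the data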
Target sequence (P11712 whole entry, looked up): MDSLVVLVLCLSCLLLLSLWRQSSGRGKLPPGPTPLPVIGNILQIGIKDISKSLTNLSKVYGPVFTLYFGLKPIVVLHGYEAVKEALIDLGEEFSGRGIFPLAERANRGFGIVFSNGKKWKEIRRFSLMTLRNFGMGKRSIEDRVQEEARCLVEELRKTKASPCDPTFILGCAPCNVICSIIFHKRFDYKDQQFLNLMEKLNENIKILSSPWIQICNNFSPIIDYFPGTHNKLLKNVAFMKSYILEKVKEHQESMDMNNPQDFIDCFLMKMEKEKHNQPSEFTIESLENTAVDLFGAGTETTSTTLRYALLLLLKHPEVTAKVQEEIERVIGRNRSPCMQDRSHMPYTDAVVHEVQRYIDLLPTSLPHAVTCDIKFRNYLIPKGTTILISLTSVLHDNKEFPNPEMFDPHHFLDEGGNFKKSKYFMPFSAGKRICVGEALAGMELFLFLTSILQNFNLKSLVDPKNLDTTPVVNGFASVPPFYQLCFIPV
Mac1 fbg enh: enhancers of human CD11b/CD18 binding to fibrinogen; P05107+P11215; K562 CD11b/CD18 adhesion to fibrinogen, ATPlite luminescence; activation, % at 10 µM; 93,000 tested, 0.07% active;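 active = 10 µM primary screen giving 50% or more activity, confirmed by 40% or more on retest at that dose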
CYP2C19 inh: blocks human cytochrome P450 2C19 | CYP2C19 Supersomes, luciferin-H EGE luminescence, 30 min | inhibition, % at 5 µM | 96,000 tested, 21% active;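 active = CYP2C19 inhibition above a set limit at 5 µM in the primary screen, cut at about 50% in these data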;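 note: plate controls were negative control wells for no effect and 2.5 mM tranylcypromine positive control for full effect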
CYP2C19 act: activators of human cytochrome P450 2C19. P33261. recombinant CYP2C19, luciferin-H EGE luminescence; hits give high values; 0 = fully inhibited enzyme, 1 = untreated enzyme. activation factor at 5 µM. 96,000 tested, under 10 active. AID 1025;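 active = activation factor of at least 2 at 5 µM in the primary screen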;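 note: 0 = wells with 2.5 mM tranylcypromine and 1 = vehicle-only wells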
Mac1 fbg inh: inhibitors of human CD11b/CD18 binding to fibrinogen. inhibition, % at 10 µM. AID 1497. 93,000 tested, 0.54% active. K562 CD11b/CD18 adhesion to fibrinogen, ATPlite luminescence; Mn2+ added to activate the integrin;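 active = primary inhibition of 50% or more at 10 µM, then 40% or more on retest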
CYP2C9 activ: increases human cytochrome P450 2C9 activity; recombinant CYP2C9, luciferin-H conversion, luminescence; hits give high values; factor 1 = untreated enzyme, 0 = blocked; 96,000 tested, 1.4% active; AID 1024; activation factor at 5 µM;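 active = activation factor of 2 or more for CYP2C9 at a 5 µM dose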;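 note: 0 = sulfaphenazole-blocked wells and 1 = vehicle-only wells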
Starred values were filed as active, the others as inactive; . = not tested or not shown.

SMILES	CYP2C9 inh	Mac1 fbg enh	CYP2C19 inh	CYP2C19 act	Mac1 fbg inh	CYP2C9 activ
COc1cc(OC)c(OC)cc1CN1CCc2ccccc2C1	6.1	0.1	52.3*	0.5	-17.9	0.9
N#Cc1cnc(Nc2nc3ccccc3o2)nc1-c1ccccc1	61.6*	0.4	20.6	0.8	-8.2	0.4
O=C(NC(NC(=S)Nc1cc(Cl)ccc1Cl)C(Cl)(Cl)Cl)c1ccco1 (stereo unspecified)	96.7*	.	80.7*	0.2	.	0
CCOC(=O)Cc1csc(NC(=O)CSc2nnnn2-c2ccc(CC)cc2)n1	77.1*	-3.5	87.6*	0.1	8.2	0.2
O=C(CSc1nnc(-c2ccccc2Br)o1)N1CCc2ccccc2C1	-11.6	-0.8	32.5	0.7	0.8	1.1
CC1CC(=O)c2cnc(Nc3cccc(C(F)(F)F)c3)nc2C1 (stereo unspecified)	26.1	-2.8	53.4*	0.5	-8.1	0.7
CCCC(=O)Nc1ccc(NC(=O)c2ccco2)c(OC)c1	71.2*	-1.8	33.9	0.7	-4.7	0.3
O=C(CSCc1c(Cl)cccc1Cl)Nc1nccs1	75.3*	0.9	21.5	0.8	-7.2	0.2
C=CCNc1sc(C(=O)c2ccc(Br)s2)c(N)c1C#N	63.1*	-1.6	18.0	0.8	-3.7	0.4
Cc1cc(-c2c(C)[nH]n(-c3ccc(Cl)cc3)c2=O)n(-c2ccccc2)n1	90.8*	-4.2	8.1	0.9	-9.7	0.1
c1ccc2c(c1)ncn2Cc1nnc2sc(-c3ccc4c(c3)OCO4)nn12	81.1*	-1.7	8.1	0.9	0.2	0.2
O=C(COC(=O)c1cccnc1Nc1ccccc1F)NCc1ccc2c(c1)OCO2	20.6	-2.5	-4.3	1	36.1	0.8
COc1cccc(NC2c3ccccc3C(=O)N2Cc2ccco2)c1 (stereo unspecified)	57.2*	-0.6	41.1	0.6	-10.7	0.4
Cc1cc(C(=O)c2ccccc2)nc2ccccc12	-215.6	-3.7	68.0*	0.3	5.7	3.2*
CCN(CC)S(=O)(=O)c1ccc(Oc2cccc(C(C)=O)c2)nc1	25.9	-1.0	50.6*	0.5	-12.3	0.7
CC(=O)N(c1ccccc1)C1SC(=O)N(c2ccccc2)C1=O (stereo unspecified)	8.6	0.0	41.3	0.6	2.3	0.9
CCn1cc(C(=O)NCCCN2CCC(C)CC2)c2cc(OC)c(OC)cc2c1=O	1.0	-2.8	-2.5	1	-7.3	1
COc1ccc(Br)cc1/C=C/C(=O)Nc1ccc(C)cc1	.	-4.0	.	.	14.4	.
COc1ccc(-c2nc(Cn3c(SCc4ccc(F)cc4)nc4ccncc43)c(C)o2)cc1OC	89.8*	22.9	88.6*	0.1	-2.1	0.1
COc1ccc2nc(N3CCCC3)[nH]c2c1	2.5	5.3	6.8	0.9	0.4	1
CCOc1ccc(-c2ncncc2-c2ccc(OC)cc2)c(O)c1	53.7*	-1.9	32.6	0.7	-4.6	0.5
CC(=O)NN1C(=O)c2ccc(Oc3cccc([N+](=O)[O-])c3)cc2C1=O	11.8	.	5.6	0.9	.	0.9
COCCn1c(=S)[nH]c2cc(C(=O)N3CCN(c4ccc(F)cc4)CC3)ccc2c1=O	11.7	2.0	0.2	1	0.7	0.9
COc1ccccc1N1CCN(S(=O)(=O)c2ccccc2)CC1	86.2*	0.5	92.1*	0.1	-2.1	0.1
c1coc(-c2nc3nc4ccccc4nc3n2-c2ccc3c(c2)OCCO3)c1	63.5*	-0.5	14.2	0.9	4.9	0.4
SMILES	CYP2C9 inh	Mac1 fbg enh	CYP2C19 inh	CYP2C19 act	Mac1 fbg inh	CYP2C9 activ
COc1ccc(/C=C2\SC(=O)N(CCNC(=O)C3CC(=O)N(c4ccccc4)C3)C2=O)cc1 (stereo unspecified)	58.7*	-0.2	16.2	0.8	2.2	0.4
Cc1ccc(S(=O)(=O)Cc2ccc(C(=O)N3CCc4ccccc4C3)o2)cc1	56.1*	5.7	92.1*	0.1	6.1	0.4
COc1ccc(CC(=O)NC(C)c2nnc(SCCOc3ccc(OC)cc3)n2C)cc1 (stereo unspecified)	29.0	-1.5	4.7	1	-26.6	0.7
CCOC(=O)C1CCN(S(=O)(=O)c2ccc(C)cc2)CC1	26.7	-1.6	81.1*	0.2	-30.4	0.7
CCc1nnc(NC(=O)c2ccc(S(=O)(=O)N(CCOC)CCOC)cc2)o1	13.6	-1.2	8.9	0.9	-19.9	0.9
O=C(CN1C(=O)c2cccc3cccc(c23)C1=O)N1CCN(Cc2ccc3c(c2)OCO3)CC1	54.8*	1.2	32.2	0.7	-11.0	0.5
CCOc1cc(CNCCCN2CCOCC2)cc(Br)c1OCC(=O)Nc1cccc(C(F)(F)F)c1	8.7	0.9	11.6	0.9	15.5	0.9
CCOc1ccc(OCC)c(NC(=O)C2CCCN(S(=O)(=O)c3c(C)n[nH]c3C)C2)c1 (stereo unspecified)	63.5*	-3.1	45.4	0.5	-8.4	0.4
COc1cccc(/C=C/C(=O)OCC(=O)N2c3ccccc3NC(=O)C2(C)C)c1	.	3.2	.	.	-2.6	.
CCOC(=O)c1sc(NC(=O)CSc2nccc(C)n2)c(C#N)c1C	24.4	-3.9	10.5	0.9	-0.1	0.8
COc1ccccc1NC(=O)C1C2CCCCC21 (stereo unspecified)	-263.5	-3.7	42.8	0.6	-1.4	3.6*
CSc1nnc(-c2ccccc2N=Cc2c(C)[nH]n(-c3ccccc3)c2=O)c(=O)[nH]1	32.4	.	-2.1	1	.	0.7
CCC(CC)C(=O)c1c[nH]c(C(=O)NCC2CCCO2)c1 (stereo unspecified)	1.2	3.9	0.8	1	1.4	1
CN(C)C(=O)c1ccccc1Sc1ccc(Cl)cc1Cl	57.7*	0.1	94.9*	0.1	57.5	0.4
O=C(O)Cn1c(C(F)(F)F)nc2ccccc21	-7.4	-7.3	-4.0	1	-2.9	1.1
CC(C)(C)NC(=O)C(=O)NNC(=O)c1ccc(C(C)(C)C)cc1	.	-2.7	.	.	-2.6	.
CN1CCCN(C(=O)Cc2c(Cl)cccc2Cl)c2nc3ccccc3nc21	17.1	2.4	18.1	0.8	33.1	0.8
Cc1nn(-c2ccccc2)c(C)c1C(=O)Nc1nnc(-c2ccco2)o1	-22.6	-0.7	-2.0	1	-43.9	1.2
O=C1NC(c2ccccc2)=C(c2nc3ccccc3s2)C(c2ccccc2)N1 (stereo unspecified)	91.0*	0.2	71.2*	0.3	-5.6	0.1
CCN(CC)CCNC(=O)Cn1c(C)cc2ccccc2c1=O	-14.2	-4.3	-8.3	1.1	4.2	1.1
Cc1ccc(NC(=O)Cn2cc3c(n2)CCC(C)C3)cc1 (stereo unspecified)	20.1	2.7	16.5	0.8	0.0	0.8
COc1cccc(NC(=O)CCN2CCN(c3ccccc3F)CC2)c1	33.0	-8.3	37.9	0.6	0.8	0.7
Cc1cc(C)cc(-n2c3nc4ccccc4nc3c3c(=O)n(Cc4ccco4)cnc32)c1	10.3	54.5	-9.1	1.1	1.7	0.9
CSc1nc(NCCOCCO)c2sc3nc(-c4ccco4)c4c(c3c2n1)CCC4	63.1*	67.5	26.7	0.7	-17.9	0.4
COc1ccc(S(=O)(=O)N2CC(O)CC2C(=O)OCC(=O)Nc2ccc(Cl)cn2)cc1 (stereo unspecified)	-6.8	-1.8	73.5*	0.3	4.9	1.1

Screens deposited in PubChem BioAssay by Sanford-Burnham Center for Chemical Genomics.
